{"source": "PubChem BioAssay (NCI)", "note": "Values joined by “and” are separate entries in the source; they are usually repeats but may differ in a detail not shown here. Equal values may be shown once. About 83,000 compounds went through this panel and 20% of them were active in at least one assay; those are over-represented in the sample as a whole.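 Activity criterion: percent growth below 10, measured after cells in 96-well plates were exposed to a single compound concentration for 48 hours.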 Active and inactive are the calls of the source."}
{"tested_on": "SNB-75 CNS", "assay": "NCI-60 one-dose screen, 48 h (100 = growth as untreated, 0 = no growth, -100 = all killed)", "details": "10 µM unless noted", "protocol": "Growth inhibition of the SNB-75 human tumor cell line is measured as a screen for anti-cancer activity. Cells are grown in 96 well plates and exposed to the test compound for 48 hours. Compounds are tested at a single concentration, which is 10^-5 M for most compounds. The reported endpoint is percent growth (GI% or GIPRCNT), where numbers from 0 - 100% represent growth inhibition, and numbers from -100% - 0 represent cell death. For example, a value of 40 represents 60% growth inhibition. A value of 0 means no net growth occurred over the course of the experiment. A value of -40 indicates 40% of cells at the beginning of the experiment died by the end of the experiment. A value of -100 means all cells are dead at the end of the experiment.\nNCI-60 Human Tumor Cell Lines Screen was performed using the standard one-dose NCI protocol, which is described in more detail at https://dtp.cancer.gov/discovery_development/nci-60/default.htm.\nCompounds with GIPRCNT values below 10 were considered active. Activity score was based on GIPRCNT using the following formula: […]\nScore is 0 for GIPRCNT values of 100 or above, 50 for GIPRCNT values of 0, and 100 for GIPRCNT values of -100."}
{"smiles": "Cc1ccc(/C=N/Nc2nc(Nc3ccccc3)nc(Nc3ccc(S(N)(=O)=O)cc3)n2)cc1", "growth": "67.7% (inactive)"}
{"smiles": "O=C1[C@H]2Cc3c([nH]c4ccccc34)[C@H](c3ccc(Br)cc3)N2C(=O)CN1C1CCN(CC2CCCCC2)CC1", "growth": "52.6% (inactive)"}
{"smiles": "CCCCCCNC(=O)Oc1ccc(/C(=C(/C)c2ccc(OC)cc2)c2ccc(OCCN3CCCCCC3)cc2)cc1", "growth": "76.8% (inactive)"}
{"smiles": "O=S(=O)(NCCCNc1nccc(-c2[nH]c(-c3ccccc3)nc2-c2ccc(F)c(O)c2)n1)c1cccc2ccccc12", "growth": "75.4% (inactive)"}
{"smiles": "CC1(C)CC[C@]23CC[C@]4(C)[C@H](CC[C@@H]5[C@@]6(C)CC[C@H](N)C(C)(C)[C@@H]6CC[C@]54C)[C@H]2[C@H]1OC3", "growth": "99.5% (inactive)"}
{"smiles": "CS(=O)(=O)c1nccc(-c2c(-c3cccc(OCc4ccc(Cl)c(C(F)(F)F)c4)c3)nc3sccn23)n1", "growth": "108% (inactive)"}
{"smiles": "NC(=O)c1c(NC(=O)c2ccc(C(F)(F)F)cc2)sc2c1CCC(=O)C2", "growth": "-7.54% (active)"}
{"smiles": "N#Cc1c(-c2cccs2)cc(-c2cnccn2)nc1SCC(=O)N/N=C/c1cccs1", "growth": "42.8% (inactive)"}
{"smiles": "CSc1ccc(/C(=N/N=C(N)N)c2ccc(F)cc2)cc1", "growth": "44.2% (inactive)"}
{"smiles": "C#CCOc1ccc(-c2csc(NC(=O)C=C)n2)cc1NS(=O)(=O)c1cccc2c(N(C)C)cccc12", "growth": "1.15% (active)"}
{"smiles": "Oc1[nH]c2ccc(Cl)cc2c1N=Nc1nc(N=Nc2c(O)[nH]c3ccc(Cl)cc23)nc(N2CCOCC2)n1", "growth": "-0.671% (active)"}
{"smiles": "C#C[C@]1(O)CC[C@H]2[C@@H]3CC=C4c5sc(N6CCN(C)CC6)nc5CC[C@]4(C)[C@H]3CC[C@@]21C", "growth": "75.2% (inactive)"}
{"smiles": "Cn1c(SCC(=O)c2ccco2)nc2ccccc2c1=O", "growth": "86.2% (inactive)"}
{"smiles": "CCOC(=O)c1ccccc1NC1=C(Cl)C(=O)c2nc(C)ccc2C1=O", "growth": "81.1% (inactive)"}
{"smiles": "NC1=NC2(CCCC2)N(c2ccc(S(=O)(=O)Nc3nccs3)cc2)C(N)=N1", "growth": "112% (inactive)"}
{"smiles": "COc1cc2c3c(cc4c5c(ccc4c3c1OC)OCO5)N(CCN(C)C)C2=O", "growth": "-75.5% (active)"}
{"smiles": "CCCNNC(=O)c1ccc(-c2ccc(NC(=O)CCCCCCC(=O)N[C@H](C(=O)N3C[C@H](O)C[C@H]3C(=O)N[C@@H](C)c3ccc(-c4scnc4C)cc3)C(C)(C)C)cc2)cc1", "growth": "55.1% (inactive)"}
{"smiles": "CC1=C(C)C(=O)C(Nc2ccc(C)cc2)=C(Br)C1=O", "growth": "89% (inactive)"}
{"smiles": "COc1cc(-c2nc(-c3ccccc3)[nH]c2-c2ccnc(NCCCNS(=O)(=O)c3ccc(C(F)(F)F)cc3)n2)ccc1Cl", "growth": "58.6% (inactive) and 67.5% (inactive)"}
{"smiles": "O=C(/C=C/c1ccccc1)c1cccc(O)c1", "growth": "81.8% (inactive)"}
{"smiles": "FC(F)(F)c1cc(Br)cc(-c2cc(-c3ccc4c(c3)OCCO4)[nH]n2)c1", "growth": "5.38% (active)"}
{"smiles": "CCN(CC)CCOc1ccc(C(=C(C)Cc2ccc(OC)cc2)c2ccc(OCCN(CC)CC)cc2)cc1", "growth": "76.5% (inactive)"}
{"smiles": "COc1cc(C(=O)c2cc(C(C)=O)c3c(C)cccn23)cc(OC)c1OC", "growth": "64.6% (inactive)"}
{"smiles": "CCCCc1nc2c(N)nc3ccccc3c2n1Cc1cccc(CN)c1", "growth": "15.1% (inactive)"}
{"smiles": "C/C=C/CC(C)C(O)[C@H](NC(=O)[C@@H]1CCCN1C(=O)[C@](C)(CC)NC(=O)CCCCCCCCC)C(=O)N[C@@](C)(CC)C(=O)N[C@@H](CCC(N)=O)C(=O)N[C@H](CCC(N)=O)C(=O)NC(C)(C)C(=O)NC(C)(C)C(=O)N[C@@H](CCC(N)=O)C(=O)N[C@H](CC(C)C)C(=O)N[C@H](CO)CC(C)C", "note": "(stereo not given in full)", "growth": "13.1% (inactive) and -93.4% (active)"}
{"smiles": "C#C[C@]1(O)CC[C@H]2[C@@H]3CC=C4c5sc(Nc6cc(Cl)ccc6OC)nc5CC[C@]4(C)[C@H]3CC[C@@]21C", "growth": "-1.39% (active)"}
{"smiles": "O=C(N/N=C\\c1ccc(F)cc1)c1ccc2nc(-c3ccc(Br)cc3)[nH]c2c1", "growth": "53.7% (inactive)"}
{"smiles": "CC(=C(c1ccc(OCCN2CCCC2)cc1)c1ccc(OCCN2CCCC2)cc1)c1ccc(Cl)cc1", "growth": "45.8% (inactive)"}
{"smiles": "O=[N+]([O-])c1ccc(NC(=S)NNC(=S)Nc2ccc(F)cc2)cc1", "growth": "103% (inactive)"}
{"smiles": "CCCCCCOC(=O)c1cc(-c2ccc(F)cc2)nc2ccccc12", "growth": "69.9% (inactive)"}
{"smiles": "COc1cc2cc(Oc3ccc(NC(=O)c4cc(C(F)(F)F)cc(C(F)(F)F)c4)cc3)c(C)nc2cc1OCCN1CCOCC1", "growth": "47.7% (inactive)"}
{"smiles": "O=c1[nH][nH]c(-c2ccc(F)cc2)c1-c1nc2ccccc2s1", "growth": "88.4% (inactive)"}
{"smiles": "C#CCOc1ccccc1/C=N/Nc1nc(-c2ccc(Cl)cc2)cs1", "growth": "92.5% (inactive)"}
{"smiles": "Cn1c(SCC(=O)c2ccc(F)cc2)nc2ccccc2c1=O", "growth": "91.1% (inactive)"}
{"smiles": "NS(=O)(=O)c1cccc(Nc2nc(SCC(=O)c3ccc(Cl)cc3)nc3c2CCC3)c1", "growth": "87% (inactive)"}
{"smiles": "CCOC(=O)c1cccc(NC2=C(Cl)C(=O)C(C)=C(C)C2=O)c1", "growth": "104% (inactive)"}
{"smiles": "COc1ccc(Cn2cc(C#N)c(N)c2C(C)=O)cc1", "growth": "84.5% (inactive)"}
{"smiles": "CC(=C(c1ccc(OCCCN(C)C)cc1)c1ccc(OCCCN(C)C)cc1)c1ccc(Cl)cc1", "growth": "75.8% (inactive)"}
{"smiles": "CCOC(=O)c1cccc(NC2=C(Cl)C(=O)c3nc(C)ccc3C2=O)c1", "growth": "108% (inactive)"}
{"smiles": "Cc1ccc2c(n1)C(=O)C(Cl)=C(Nc1ccc(C(F)(F)F)cc1)C2=O", "growth": "115% (inactive)"}
